This is an account of results in PubChem BioAssay.

Structures are written as SMILES. Calls of active or inactive are those of the source.

Test [1] has as its target Albumin (Bos taurus) (UniProt P02769). Put plainly: compounds binding labelled BSA control protein – biochemical, small-molecule microarray, Alexa647 label, 635/667 nm fluorescence, artefact control for SMM control protein annotation, profiling panel (AID 1118).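 Note: score merges 667 nm emission intensity and signal-to-noise per printed compound spot.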 The conditions noted are these: BSA-A647 binding, fluorescence 635 nm, higher = more signal.
Test [2] can be described thus: probe aXIP binding to arrayed compounds – biochemical, NeuroSMM set, 635/667 nm fluorescence, primary screen (AID 1119).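 Note: probe is the protein aXip251-270 applied at 1 µg/mL to compound-printed slides; binding of probe to printed compounds measured as 667 nm fluorescence plus signal to noise.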 The conditions noted are these: small-molecule microarray, higher = more signal, called active from +8 up or from −8 down.
Test [3] is described as follows: probe aNOTCH3 binding on compound microarray – biochemical, small-molecule microarray, 635/667 nm fluorescence, primary screen (AID 1120).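 Note: probe is a biotin-tagged antibody raised against NOTCH3 rather than NOTCH3 protein; score merges spot fluorescence near 667 nm with spot signal to noise.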 The following applies: higher = more signal.
The nature of test [4]: probe aNOTCH2 binding on compound microarray – biochemical, small-molecule microarray, 635/667 nm fluorescence, primary screen (AID 1121).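 Note: score merges feature fluorescence read at 667 nm with its signal to noise.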 The conditions noted are these: higher = more signal.
Test [5] concerns the target Carbonic anhydrase 2 (Homo sapiens) (UniProt P00918). The test is described as follows: compounds binding carbonic anhydrase 2 – biochemical, small-molecule microarray, Alexa647-labelled CAII, profiling panel (AID 1122). The conditions noted are these: CAII-A647 binding fluorescence, higher = more signal.
Test [6] is described as follows: COS7 lysate on small-molecule microarray, probe aHis, 635 nm (AID 1123).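 Note: z-score combines 667nm fluorescence intensity with signal-to-noise per printed compound spot.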 The following applies: COS7 cell lysate, fluorescence, higher = more signal.
A short description of test [7]: probe aLAP1 signal on lysate-treated microarray – cell lysate, small-molecule microarray, COS7 lysate, primary screen (AID 1124).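 Note: lysate comes from COS7 cells expressing LAP1 and is applied at 0.3 µg/mL; score merges spot fluorescence near 667 nm with signal-to-noise over triplicate slides.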 The conditions noted are these: probe aLAP1, fluorescence, higher = more signal.
Test [8] has as its system Sam68 (KHDRBS1). Put plainly: compounds binding KHDRBS1 protein – biochemical, small-molecule microarray, 635 nm fluorescence, primary screen (AID 1125).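 Note: score merges 667 nm channel intensity with signal to noise over triplicate slides.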 The conditions noted are these: higher = more signal.
Test [9] deals with Chordin-like protein 2 (CHRDL2). Put plainly: compounds binding chordin-like 2 – biochemical, small-molecule microarray, 635 nm fluorescence, primary screen (AID 1126).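 Note: printed compound slides probed with Chrdl2 protein at 4 µg/mL for 1 h at 4 C; score merges 667 nm emission intensity with signal to noise over three replicate slides.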 The following applies: fluorescence 635 nm, higher = more signal.
For test [10], the target named is Concanavalin-A (Canavalia ensiformis) (UniProt P02866). The test is described as follows: compounds binding concanavalin A lectin – biochemical, small-molecule microarray, Alexa647 label, 635 nm, artefact control for SMM control protein annotation, primary screen (AID 1127).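 Note: z combines 667 nm emission intensity with signal-to-noise across three replicate slides.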 The following applies: ConA-A647 binding fluorescence, higher = more signal.
Concanavalin-A (Canavalia ensiformis), sequence (P02866 whole entry, looked up): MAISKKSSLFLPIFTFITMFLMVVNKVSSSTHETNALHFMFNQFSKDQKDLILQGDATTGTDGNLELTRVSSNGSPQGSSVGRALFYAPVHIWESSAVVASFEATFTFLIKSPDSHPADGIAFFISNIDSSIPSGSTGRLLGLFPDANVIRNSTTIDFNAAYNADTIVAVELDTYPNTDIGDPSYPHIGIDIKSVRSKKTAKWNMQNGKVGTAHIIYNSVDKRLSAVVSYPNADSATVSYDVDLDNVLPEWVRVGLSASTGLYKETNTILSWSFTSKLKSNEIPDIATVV

Albumin (Bos taurus), sequence (P02769 whole entry, looked up): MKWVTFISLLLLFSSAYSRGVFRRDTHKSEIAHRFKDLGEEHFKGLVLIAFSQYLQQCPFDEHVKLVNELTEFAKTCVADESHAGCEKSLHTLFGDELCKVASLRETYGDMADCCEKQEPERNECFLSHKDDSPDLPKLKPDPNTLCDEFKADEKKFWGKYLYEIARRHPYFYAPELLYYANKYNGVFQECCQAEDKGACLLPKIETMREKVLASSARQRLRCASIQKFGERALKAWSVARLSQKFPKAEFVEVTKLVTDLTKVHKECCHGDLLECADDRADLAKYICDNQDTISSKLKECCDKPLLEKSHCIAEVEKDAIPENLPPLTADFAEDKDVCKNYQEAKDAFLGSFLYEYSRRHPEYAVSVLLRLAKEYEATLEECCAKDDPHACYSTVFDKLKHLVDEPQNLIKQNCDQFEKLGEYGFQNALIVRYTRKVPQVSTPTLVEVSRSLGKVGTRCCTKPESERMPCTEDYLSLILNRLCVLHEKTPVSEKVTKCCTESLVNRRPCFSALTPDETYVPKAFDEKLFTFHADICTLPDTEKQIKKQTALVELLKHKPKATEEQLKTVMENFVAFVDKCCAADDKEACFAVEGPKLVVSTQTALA

In the case of `CC(C)=CCCC(C)=CCON=C1C[C@@H](O)[C@@H](O)[C@@H]2[C@@H]3C(=O)N(C[C@@H]4CCCO4)C(=O)[C@@H]3CC[C@@H]12`, the composite z-score in [1] is -0.506; in test [3] it was -0.0328; in test [4], -0.0907; in test [5], 0.452; in [6], 0.877; in test [7] it was -0.108. The composite z-score in test [8] is 1.3; in test [9] it was 1.39; in test [10] it was 0.296. Moreover, in test [2], the composite Z-score was 2.86 (inactive).
On to `CCOC(=O)CCN1C(=O)[C@H]2[C@H]3[C@H](O)C=CC(=O)[C@@H]3CC[C@H]2C1=O`, for which the composite z-score is -0.186 in test [1]; -0.0449 in [3]; -0.0686 in test [4]; -0.078 in test [5]; 0.107 in [6]; -0.225 in test [7]. Further, the values for the composite z-score in [8], in [9] and in test [10] were 0.323, 0.34 and 0.412, respectively. Besides, the composite Z-score in test [2] is 0.422 (inactive).
For the compound `COC(=O)C1=C(C)N(Cc2ccccc2)[C@]23O[C@](C(=O)OC)(C(=O)N2[C@@H]1c1ccccc1)[C@H]1CCOC(=O)[C@H]13`, the composite z-score in test [1] was 0.735; in test [3] it was -0.0587; in [4], -0.131; in test [5], 0.0198; in [6] it was -0.12; in [7], 0.21. The composite z-score in test [8] is -0.0775; in test [9] it was 0.702; in [10], 0.0349. Besides, in test [2], the composite Z-score is 0.493 (inactive).
On to `CO[C@H]1COC(=O)CC=C[C@H](C)[C@@H](NS(=O)(=O)c2ccc(C)cc2)COC(=O)CC=C[C@@H]1C`, for which the composite z-score in test [1] was -0.498; in test [3] it was -0.0436; in test [4], -0.151; in test [5], -0.0698; in test [6], -0.51; in test [7] it was 0.216. The composite z-score in test [8] is 0.165; in test [9], 0.713; in test [10] it was -0.408. Further, in [2], the composite Z-score was -0.38 (inactive).
For `COc1ccc(O[C@H]2C=C[C@@H](c3ccccc3)O[C@@H]2COC(=O)CCC(C)=NO[C@@H](C)c2cc(-c3c(C)cc(C)cc3C)no2)cc1`, the composite z-score was -0.0567 in test [1]; -0.187 in test [3]; -0.153 in test [4]; -0.505 in test [5]; -0.451 in test [6]; -0.522 in [7]. For the same compound, the values for the composite z-score in test [8], in [9] and in [10] were -0.822, -0.654 and -1.63, respectively. The composite Z-score in test [2] was -0.314 (inactive).
For the compound `CCCCc1nc2c(c3c1C[C@H](C)OC3)CN(CCC(C)C)CC2`, the composite z-score in test [1] is 0.627; in test [3] it was -0.0343; in test [4] it was -0.16; in test [5], 0.221; in [6], 1.68; in test [7] it was 0.44. For the same compound, the composite z-score in test [8] came to 1.31; in test [9] it was 0.388; in test [10], 0.934. For the same compound, in [2], the composite Z-score is -0.214 (inactive).
For the compound `C[C@H]1Cc2c(-c3ccccc3)nc3c(c2CO1)CN(CCOc1ccccc1)CC3`, the composite z-score was 0.68 in test [1]; 0.0667 in test [3]; -0.112 in [4]; 0.352 in test [5]; 0.71 in test [6]; 0.292 in test [7]. Moreover, the composite z-score in test [8] was 1.3; in test [9], 0.521; in [10], 0.993. Further, the composite Z-score in test [2] is -0.2 (inactive).
`CC(CCC(=O)OC[C@H]1O[C@H](C#Cc2ccccc2)C=C[C@@H]1Oc1ccc(C)cc1)=NOC[C@@H](O)COCc1ccco1`: the composite z-score in test [1] is -0.515; in [3] it was -0.781; in [4], -0.306; in test [5], -0.451; in test [6], -0.128; in [7], -0.547. The values for the composite z-score in [8], in test [9] and in test [10] were -1.96, -3.83 and -3.95, respectively. Also, the composite Z-score in [2] was -0.142 (inactive).
With `CC(C)[C@@H](OCc1ccccc1)[C@H](C)C=NO[C@H](C)c1cn([C@H](CO)Cc2ccccc2)nn1`, the composite z-score in test [1] was 0.0792; in test [3] it was -0.0362; in test [4] it was -0.163; in test [5], 0.0227; in [6], 0.544; in test [7] it was 0.294. Besides, the composite z-score in [8] was 1.01; in test [9] it was 0.779; in [10], 0.392. Further, the composite Z-score in test [2] was 0.0599 (inactive).
Consider `C[C@@H]1C=CCC(=O)OC[C@H](C)C(=O)N[C@@H](C)C(=O)OC1`, for which the composite z-score was -0.171 in [1]; -0.0647 in test [3]; -0.144 in [4]; -0.385 in [5]; -0.466 in test [6]; 0.369 in [7]. The results for the composite z-score in [8], in test [9] and in [10] were 0.175, 0.71 and 0.155, respectively. Further, in [2], the composite Z-score is 0.215 (inactive).
For `CCCC[C@@H](O)C1=C(C)C[C@H]2C(=O)N(Cc3ccccc3)C(=O)[C@H]2[C@H]1CO`, the composite z-score in test [1] was 0.0852; in test [3], -0.0175; in test [4], -0.133; in [5] it was -0.215; in [6], -0.377; in test [7], 0.0292. The figures for the composite z-score in test [8], in test [9] and in [10] were 0.241, 0.538 and 0.321, respectively. Moreover, the composite Z-score in [2] was -0.041 (inactive).
As for `CN(C)c1ccc(C(O)C2C=CC3C(=O)N(c4ccccc4)C(=O)C3N2Nc2ccccc2F)cc1` (stereo not given), the composite z-score was 0.62 in test [1]; 0.134 in test [3]; 0.0605 in test [4]; 0.522 in test [5]; 1.11 in test [6]; -0.301 in [7]. The composite z-score is 0.87 in test [8], -0.371 in test [9] and 0.676 in [10]. Further, the composite Z-score in test [2] is -0.122 (inactive).
On to `C/C=C\[C@@H](NCc1ccccc1Br)[C@@H](O)Cc1ccccc1`, for which the composite z-score is 0.099 in [1]; -0.221 in test [3]; -0.13 in test [4]; -0.263 in test [5]; -0.103 in [6]; -0.0543 in [7]. Also, the composite z-score is -0.636 in test [8], -1.02 in test [9] and -0.342 in test [10]. Besides, in test [2], the composite Z-score is 0.168 (inactive).
For the compound `CC(CCN1CCc2nc(-c3ccccc3)c(-c3ccccc3)cc2C1)=NOC[C@@H](C)[C@H](OCc1ccccc1)C(C)C`, the composite z-score in test [1] was 0.474; in test [3], 0.0375; in test [4], -0.177; in [5], -0.0642; in [6], 0.271; in test [7] it was -0.2. Also, the composite z-score in [8] was -1.19; in test [9] it was -1.11; in test [10], -0.198. In test [2], the composite Z-score was -0.193 (inactive).
Turning to `C#CCCCON=C1C[C@@H](O)[C@@H](O)[C@@H]2[C@@H]3C(=O)N(CCC(=O)OCC)C(=O)[C@@H]3CC[C@@H]12`, the composite z-score in test [1] is 0.674; in test [3], 0.0836; in test [4], -0.0404; in test [5], -0.0544; in [6], 0.166; in [7], 1.05. Moreover, the composite z-score in test [8] is -0.349; in test [9], 0.715; in test [10], -0.962. Besides, the composite Z-score in test [2] was -0.521 (inactive).
As for `CO[C@H]1COC(=O)[C@H](C)NC(=O)[C@@H](C)COC(=O)CC=C[C@@H]1C`, the composite z-score in test [1] was -0.331; in test [3], -0.0391; in [4], -0.192; in test [5], -0.336; in test [6], -0.851; in [7] it was -0.0193. The composite z-score in test [8] amounted to 0.41; in test [9], 0.858; in test [10], 0.303. Besides, in [2], the composite Z-score is 0.0462 (inactive).
